The values that follow come from article PMC7862700, “An all-to-all approach to the identification of sequence-specific readers for epigenetic DNA modifications on cytosine”.

Experiment in all cases: DAPPL (digital affinity profiling via proximity ligation, sequencing); 10 mM Tris-HCl pH 7.5, 50 mM NaCl, 1 mM DTT, 4% glycerol, room temperature, 30 min; GST-TFs on glutathione beads, 16-mer random dsDNA library, 0.1% formaldehyde crosslink after washing; high values mean tight binding
The target of one assay is T1, FEV (Homo sapiens, UniProt Q99581 1-238).
T1 sequence: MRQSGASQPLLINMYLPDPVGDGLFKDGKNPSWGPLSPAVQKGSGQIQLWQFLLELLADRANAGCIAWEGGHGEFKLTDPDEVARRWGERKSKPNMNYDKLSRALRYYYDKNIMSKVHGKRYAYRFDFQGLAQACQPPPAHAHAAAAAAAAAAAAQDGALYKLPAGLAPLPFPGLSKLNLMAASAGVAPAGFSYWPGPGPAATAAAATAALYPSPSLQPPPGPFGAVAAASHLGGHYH
Conditions: protein: recombinant; tags: N-terminal GST; dsDNA, one strand shown. The method in brief:
(§1)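 In yeast, human transcription factors were expressed with a GST fusion, then pulled down on glutathione beads and given DNA barcodes. Pooled with a tag-only sample, they were exposed to 200 nmole of a 16-mer random double-stranded DNA library (Tris/NaCl/DTT/glycerol buffer, room temperature, 30 min), washed, crosslinked with 0.1% formaldehyde, proximity-ligated using BsaI/T4 ligase for 1 h at 37 °C, PCR-amplified and read on an Illumina NextSeq500. Each hexamer's frequency of reads for a factor, divided by the matching frequency for the tag-only sample, gives the binding signal.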

The target in another assay is ETV5 (Homo sapiens, UniProt P41161 1-510). The settings on record: protein: recombinant; tags: N-terminal GST; dsDNA, one strand shown. The method in brief:
as §1

A further assay concerns the target HSF1 (Homo sapiens, UniProt Q00613 1-529). The settings on record: protein: recombinant; tags: N-terminal GST; chain copies: 3; dsDNA, one strand shown. The method in brief:
as §1

A further assay deals with T2, SPIC (Homo sapiens, UniProt Q8N5J4 1-248).
T2 sequence: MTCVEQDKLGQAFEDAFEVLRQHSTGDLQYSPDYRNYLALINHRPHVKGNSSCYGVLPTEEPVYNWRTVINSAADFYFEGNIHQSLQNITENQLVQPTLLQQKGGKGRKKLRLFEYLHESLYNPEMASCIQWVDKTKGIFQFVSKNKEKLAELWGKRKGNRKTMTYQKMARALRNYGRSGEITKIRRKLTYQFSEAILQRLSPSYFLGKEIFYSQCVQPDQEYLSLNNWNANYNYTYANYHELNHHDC
Conditions: protein: recombinant; tags: N-terminal GST; dsDNA, one strand shown. The essentials:
as §1

The target in a further assay is ELF4 (Homo sapiens, UniProt Q99607 1-663). Conditions: protein: recombinant; tags: N-terminal GST; dsDNA, one strand shown. The essentials:
as §1

A further assay deals with T3, ELK4 (Homo sapiens, UniProt P28324-2 1-405).
T3 sequence: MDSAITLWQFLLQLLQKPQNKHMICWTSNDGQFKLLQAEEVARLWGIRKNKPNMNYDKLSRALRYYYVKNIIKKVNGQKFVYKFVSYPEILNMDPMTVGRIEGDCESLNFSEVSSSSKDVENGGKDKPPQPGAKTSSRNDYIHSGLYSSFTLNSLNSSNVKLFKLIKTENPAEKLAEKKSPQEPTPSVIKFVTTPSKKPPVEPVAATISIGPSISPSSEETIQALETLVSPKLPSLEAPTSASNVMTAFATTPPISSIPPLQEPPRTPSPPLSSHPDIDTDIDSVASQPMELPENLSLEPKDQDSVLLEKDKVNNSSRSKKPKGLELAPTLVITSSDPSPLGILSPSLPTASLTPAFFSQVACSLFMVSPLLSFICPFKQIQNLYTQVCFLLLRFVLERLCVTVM
The settings on record: protein: recombinant; tags: N-terminal GST; dsDNA, one strand shown. The method in brief: as §1

For the next assay, the target named is T4, ETV2 (Homo sapiens, UniProt O00321 1-342).
T4 sequence: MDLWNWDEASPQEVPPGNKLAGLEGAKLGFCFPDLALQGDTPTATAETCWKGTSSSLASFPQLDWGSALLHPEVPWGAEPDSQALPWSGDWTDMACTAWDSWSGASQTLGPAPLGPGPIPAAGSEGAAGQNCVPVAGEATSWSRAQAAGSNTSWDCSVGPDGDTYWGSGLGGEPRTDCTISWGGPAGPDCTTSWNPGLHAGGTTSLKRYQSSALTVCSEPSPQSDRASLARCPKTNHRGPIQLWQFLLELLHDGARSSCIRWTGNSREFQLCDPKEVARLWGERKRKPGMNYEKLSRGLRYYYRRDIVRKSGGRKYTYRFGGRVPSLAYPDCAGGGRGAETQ
The settings on record: protein: recombinant; tags: N-terminal GST; dsDNA, one strand shown. The essentials: as §1

Another assay has as its target T5, ELF3 (Homo sapiens, UniProt P78545 1-371).
T5 sequence: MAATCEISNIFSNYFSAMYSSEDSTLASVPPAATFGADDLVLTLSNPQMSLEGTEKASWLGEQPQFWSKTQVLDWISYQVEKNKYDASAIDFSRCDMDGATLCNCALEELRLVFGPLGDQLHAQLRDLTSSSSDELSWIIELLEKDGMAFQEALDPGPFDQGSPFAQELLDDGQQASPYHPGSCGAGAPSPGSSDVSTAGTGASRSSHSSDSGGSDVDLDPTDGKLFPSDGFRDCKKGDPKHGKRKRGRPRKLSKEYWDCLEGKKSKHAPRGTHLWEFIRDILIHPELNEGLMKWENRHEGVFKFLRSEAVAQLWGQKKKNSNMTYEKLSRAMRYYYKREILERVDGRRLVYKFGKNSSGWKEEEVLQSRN
The settings on record: protein: recombinant; tags: N-terminal GST; dsDNA, one strand shown. The method in brief: as §1

A further assay addresses CRX (Homo sapiens, UniProt O43186 1-299). The settings on record: protein: recombinant; tags: N-terminal GST; dsDNA, one strand shown. The method in brief:
as §1

A further assay addresses ETV1 (Homo sapiens, UniProt P50549 1-477). The settings on record: protein: recombinant; tags: N-terminal GST; dsDNA, one strand shown. The essentials: as §1
For the next assay, the target named is T6, ERF (Homo sapiens, UniProt P50548 1-548).
T6 sequence: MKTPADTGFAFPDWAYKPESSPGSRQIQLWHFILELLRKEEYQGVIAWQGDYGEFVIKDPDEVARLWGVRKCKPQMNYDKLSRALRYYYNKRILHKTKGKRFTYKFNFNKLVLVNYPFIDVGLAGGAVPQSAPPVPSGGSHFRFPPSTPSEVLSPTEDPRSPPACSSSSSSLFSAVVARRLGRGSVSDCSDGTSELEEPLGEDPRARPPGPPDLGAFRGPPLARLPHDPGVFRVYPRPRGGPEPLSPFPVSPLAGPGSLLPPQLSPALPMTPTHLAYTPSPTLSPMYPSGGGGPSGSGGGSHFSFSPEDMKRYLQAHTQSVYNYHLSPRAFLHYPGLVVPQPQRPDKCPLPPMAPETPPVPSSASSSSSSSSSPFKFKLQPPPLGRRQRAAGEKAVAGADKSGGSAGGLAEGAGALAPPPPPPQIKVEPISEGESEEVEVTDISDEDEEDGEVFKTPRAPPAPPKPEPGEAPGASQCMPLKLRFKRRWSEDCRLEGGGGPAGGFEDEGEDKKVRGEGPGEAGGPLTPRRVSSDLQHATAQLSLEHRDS
The settings on record: protein: recombinant; tags: N-terminal GST; dsDNA, one strand shown. The essentials: as §1

The next assay has as its target T7, ETV3L (Homo sapiens, UniProt Q6ZN32 1-361).
T7 sequence: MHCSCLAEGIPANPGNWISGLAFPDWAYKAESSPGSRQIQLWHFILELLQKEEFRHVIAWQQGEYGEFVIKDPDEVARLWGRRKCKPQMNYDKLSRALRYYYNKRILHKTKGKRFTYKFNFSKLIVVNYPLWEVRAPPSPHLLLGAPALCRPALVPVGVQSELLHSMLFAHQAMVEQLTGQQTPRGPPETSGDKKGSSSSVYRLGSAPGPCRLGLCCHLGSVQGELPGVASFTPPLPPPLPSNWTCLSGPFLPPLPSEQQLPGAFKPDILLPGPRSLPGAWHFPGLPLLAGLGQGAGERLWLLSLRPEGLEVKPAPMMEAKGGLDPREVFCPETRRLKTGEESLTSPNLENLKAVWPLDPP
The settings on record: protein: recombinant; tags: N-terminal GST; dsDNA, one strand shown. The essentials:
as §1

The target in another assay is T8, ETS2 (Homo sapiens, UniProt P15036 1-469).
T8 sequence: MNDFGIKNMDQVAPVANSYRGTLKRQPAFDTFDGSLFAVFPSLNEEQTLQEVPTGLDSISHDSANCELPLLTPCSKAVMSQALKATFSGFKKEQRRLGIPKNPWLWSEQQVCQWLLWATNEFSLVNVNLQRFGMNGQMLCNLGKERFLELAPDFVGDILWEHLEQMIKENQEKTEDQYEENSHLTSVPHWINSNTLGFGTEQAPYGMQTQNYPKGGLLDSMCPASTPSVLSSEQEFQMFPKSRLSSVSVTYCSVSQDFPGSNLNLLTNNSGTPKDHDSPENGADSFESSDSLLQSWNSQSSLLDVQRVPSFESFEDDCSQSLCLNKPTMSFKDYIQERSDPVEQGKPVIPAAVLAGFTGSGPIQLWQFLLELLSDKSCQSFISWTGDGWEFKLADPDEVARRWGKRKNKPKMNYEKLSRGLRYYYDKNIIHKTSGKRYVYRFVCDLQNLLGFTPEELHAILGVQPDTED
Conditions: protein: recombinant; tags: N-terminal GST; dsDNA, one strand shown. The essentials: as §1

A further assay deals with T9, SPDEF (Homo sapiens, UniProt O95238 1-335).
T9 sequence: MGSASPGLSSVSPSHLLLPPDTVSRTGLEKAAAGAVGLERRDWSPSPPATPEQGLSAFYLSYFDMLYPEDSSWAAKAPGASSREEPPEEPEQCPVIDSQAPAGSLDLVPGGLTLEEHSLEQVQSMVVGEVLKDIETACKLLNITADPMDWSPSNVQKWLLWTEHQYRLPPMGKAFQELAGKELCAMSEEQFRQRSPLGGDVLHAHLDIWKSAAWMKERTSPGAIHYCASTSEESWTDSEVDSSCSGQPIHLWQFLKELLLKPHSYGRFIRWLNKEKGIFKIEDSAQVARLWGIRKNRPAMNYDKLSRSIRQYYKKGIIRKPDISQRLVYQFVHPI
Conditions: protein: recombinant; tags: N-terminal GST; dsDNA, one strand shown. The essentials: as §1

In a further assay the target is T10, ETV7 (Homo sapiens, UniProt Q9Y603 1-341).
T10 sequence: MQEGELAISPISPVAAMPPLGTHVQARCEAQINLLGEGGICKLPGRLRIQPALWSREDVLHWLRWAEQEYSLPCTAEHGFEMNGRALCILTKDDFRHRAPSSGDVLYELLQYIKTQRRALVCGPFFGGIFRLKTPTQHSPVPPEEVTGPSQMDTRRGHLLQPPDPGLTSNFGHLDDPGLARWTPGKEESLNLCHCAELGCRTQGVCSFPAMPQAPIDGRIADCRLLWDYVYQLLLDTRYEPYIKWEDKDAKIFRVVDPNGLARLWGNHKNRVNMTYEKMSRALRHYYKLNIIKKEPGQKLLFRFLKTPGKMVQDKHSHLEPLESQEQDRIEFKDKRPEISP
The settings on record: protein: recombinant; tags: N-terminal GST; dsDNA, one strand shown. The method in brief: as §1

For the next assay, the target named is T11, ELF5 (Homo sapiens, UniProt Q9UKW6-2 1-255).
T11 sequence: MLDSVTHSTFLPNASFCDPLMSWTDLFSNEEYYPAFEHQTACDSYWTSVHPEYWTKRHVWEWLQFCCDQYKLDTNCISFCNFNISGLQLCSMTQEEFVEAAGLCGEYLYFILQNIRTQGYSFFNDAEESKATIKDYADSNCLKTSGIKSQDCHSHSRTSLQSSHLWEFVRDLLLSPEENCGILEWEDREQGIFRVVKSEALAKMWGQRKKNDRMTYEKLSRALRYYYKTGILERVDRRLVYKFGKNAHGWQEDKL
Conditions: protein: recombinant; tags: N-terminal GST; dsDNA, one strand shown. The essentials:
as §1

For a further assay, the target named is T12, ETV3 (Homo sapiens, UniProt P41162-2 1-143).
T12 sequence: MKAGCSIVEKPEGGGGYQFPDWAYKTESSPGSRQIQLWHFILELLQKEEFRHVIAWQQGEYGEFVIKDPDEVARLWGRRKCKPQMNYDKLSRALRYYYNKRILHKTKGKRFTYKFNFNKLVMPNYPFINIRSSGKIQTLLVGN
The settings on record: protein: recombinant; tags: N-terminal GST; dsDNA, one strand shown. The method in brief: as §1

For the next assay, the target named is ETV6 (Homo sapiens, UniProt P41212 1-452). Conditions: protein: recombinant; tags: N-terminal GST; dsDNA, one strand shown. The essentials:
as §1

Chain of ETV5 (P41161 whole entry): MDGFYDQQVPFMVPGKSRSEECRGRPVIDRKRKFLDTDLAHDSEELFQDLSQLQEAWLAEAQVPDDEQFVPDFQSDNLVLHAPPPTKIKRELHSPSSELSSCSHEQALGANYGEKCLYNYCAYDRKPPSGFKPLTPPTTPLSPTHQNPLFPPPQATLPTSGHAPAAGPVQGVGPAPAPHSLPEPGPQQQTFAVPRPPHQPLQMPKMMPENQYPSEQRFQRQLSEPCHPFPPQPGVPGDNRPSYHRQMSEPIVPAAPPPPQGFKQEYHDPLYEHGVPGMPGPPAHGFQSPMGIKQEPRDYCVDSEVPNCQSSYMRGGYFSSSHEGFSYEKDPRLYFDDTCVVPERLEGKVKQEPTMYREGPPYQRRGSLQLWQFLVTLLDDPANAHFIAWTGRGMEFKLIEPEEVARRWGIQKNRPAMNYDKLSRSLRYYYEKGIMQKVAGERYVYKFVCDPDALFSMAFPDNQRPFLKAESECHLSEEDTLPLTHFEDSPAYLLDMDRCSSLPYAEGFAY
Chain of ETV6 (P41212 whole entry): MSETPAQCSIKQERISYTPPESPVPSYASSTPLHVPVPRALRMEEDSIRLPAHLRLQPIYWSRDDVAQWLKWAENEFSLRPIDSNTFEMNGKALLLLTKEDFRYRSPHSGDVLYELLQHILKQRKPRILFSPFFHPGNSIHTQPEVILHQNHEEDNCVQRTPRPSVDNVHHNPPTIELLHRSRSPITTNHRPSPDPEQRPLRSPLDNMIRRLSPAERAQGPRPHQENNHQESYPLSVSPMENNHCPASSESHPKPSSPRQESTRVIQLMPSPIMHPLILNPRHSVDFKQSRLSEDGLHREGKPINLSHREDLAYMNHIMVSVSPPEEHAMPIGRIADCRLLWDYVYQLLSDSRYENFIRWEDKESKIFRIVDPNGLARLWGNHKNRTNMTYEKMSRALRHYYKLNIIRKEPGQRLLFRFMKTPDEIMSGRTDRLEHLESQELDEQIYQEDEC
Chain of CRX (O43186 whole entry): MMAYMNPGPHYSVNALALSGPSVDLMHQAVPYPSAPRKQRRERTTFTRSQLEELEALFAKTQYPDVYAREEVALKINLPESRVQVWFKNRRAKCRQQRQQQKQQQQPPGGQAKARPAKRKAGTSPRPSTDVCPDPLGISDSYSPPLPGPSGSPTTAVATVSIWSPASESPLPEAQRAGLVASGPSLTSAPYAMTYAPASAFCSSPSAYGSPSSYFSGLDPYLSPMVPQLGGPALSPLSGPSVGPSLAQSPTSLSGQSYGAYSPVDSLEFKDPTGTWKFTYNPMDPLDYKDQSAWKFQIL
Chain of ELF4 (Q99607 whole entry): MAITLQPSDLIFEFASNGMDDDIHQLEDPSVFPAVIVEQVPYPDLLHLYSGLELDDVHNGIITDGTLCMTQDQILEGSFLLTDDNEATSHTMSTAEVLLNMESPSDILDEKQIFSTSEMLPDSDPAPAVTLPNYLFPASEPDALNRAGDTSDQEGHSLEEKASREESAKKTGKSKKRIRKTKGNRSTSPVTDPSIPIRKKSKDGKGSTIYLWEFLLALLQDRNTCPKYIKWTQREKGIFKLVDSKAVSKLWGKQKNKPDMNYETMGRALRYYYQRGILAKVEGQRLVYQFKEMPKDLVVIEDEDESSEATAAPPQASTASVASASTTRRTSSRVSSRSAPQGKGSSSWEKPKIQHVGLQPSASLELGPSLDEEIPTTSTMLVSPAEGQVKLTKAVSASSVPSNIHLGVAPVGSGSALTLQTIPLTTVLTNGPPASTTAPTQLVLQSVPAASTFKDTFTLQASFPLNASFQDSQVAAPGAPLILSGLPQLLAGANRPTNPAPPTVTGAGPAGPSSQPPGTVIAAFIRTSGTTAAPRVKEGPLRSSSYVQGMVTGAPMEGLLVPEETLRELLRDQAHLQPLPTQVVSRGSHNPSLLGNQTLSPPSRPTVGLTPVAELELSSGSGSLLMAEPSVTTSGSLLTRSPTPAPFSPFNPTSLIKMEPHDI
Chain of HSF1 (Q00613 whole entry): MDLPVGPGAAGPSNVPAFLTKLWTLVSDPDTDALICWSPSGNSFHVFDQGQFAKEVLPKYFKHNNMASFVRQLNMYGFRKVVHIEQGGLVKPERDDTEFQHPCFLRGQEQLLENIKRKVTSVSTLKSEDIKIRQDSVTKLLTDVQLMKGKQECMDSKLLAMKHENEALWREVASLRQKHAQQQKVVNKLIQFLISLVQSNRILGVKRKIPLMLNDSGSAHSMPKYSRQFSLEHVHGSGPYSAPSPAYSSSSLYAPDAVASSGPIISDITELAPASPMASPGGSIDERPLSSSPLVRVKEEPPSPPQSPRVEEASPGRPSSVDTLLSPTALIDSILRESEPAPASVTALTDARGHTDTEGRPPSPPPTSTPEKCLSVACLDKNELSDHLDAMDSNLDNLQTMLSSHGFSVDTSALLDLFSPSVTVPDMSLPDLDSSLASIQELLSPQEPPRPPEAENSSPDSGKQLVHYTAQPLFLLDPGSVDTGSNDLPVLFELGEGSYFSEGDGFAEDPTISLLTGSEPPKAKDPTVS
Chain of ETV1 (P50549 whole entry): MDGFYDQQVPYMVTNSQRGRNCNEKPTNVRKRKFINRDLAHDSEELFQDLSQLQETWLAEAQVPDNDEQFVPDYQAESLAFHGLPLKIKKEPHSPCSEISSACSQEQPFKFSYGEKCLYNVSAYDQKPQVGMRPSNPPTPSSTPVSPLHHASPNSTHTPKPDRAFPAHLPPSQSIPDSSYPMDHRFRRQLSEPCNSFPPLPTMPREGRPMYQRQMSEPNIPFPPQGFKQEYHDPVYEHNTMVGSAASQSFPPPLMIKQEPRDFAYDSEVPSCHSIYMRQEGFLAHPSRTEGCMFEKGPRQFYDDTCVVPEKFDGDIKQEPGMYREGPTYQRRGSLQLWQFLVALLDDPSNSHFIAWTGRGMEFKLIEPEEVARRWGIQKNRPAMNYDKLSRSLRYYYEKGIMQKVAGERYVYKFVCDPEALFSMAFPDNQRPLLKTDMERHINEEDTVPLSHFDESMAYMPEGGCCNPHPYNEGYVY

As for GACTTC, the binding signal is 3.36 fold enrichment (6-mer frequency, TF over GST control) with FEV; 2.51 fold enrichment (6-mer frequency, TF over GST control) in the assay with ETV5; 1.23 fold enrichment (6-mer frequency, TF over GST control) with HSF1; 2.23 fold enrichment (6-mer frequency, TF over GST control) in the assay with SPIC; 2.28 fold enrichment (6-mer frequency, TF over GST control) with ELF4; 2.22 fold enrichment (6-mer frequency, TF over GST control) with ELK4. In addition, the binding signal was 2.35 fold enrichment (6-mer frequency, TF over GST control) with ETV2; 2.29 fold enrichment (6-mer frequency, TF over GST control) in the assay with ELF3; 1.12 fold enrichment (6-mer frequency, TF over GST control) with CRX; 2.56 fold enrichment (6-mer frequency, TF over GST control) with ETV1; 2.25 fold enrichment (6-mer frequency, TF over GST control) with ERF; 2.41 fold enrichment (6-mer frequency, TF over GST control) with ETV3L. Further, the binding signal with ETS2 was 2.58 fold enrichment (6-mer frequency, TF over GST control); in the assay with SPDEF, 2.13 fold enrichment (6-mer frequency, TF over GST control); with ETV7, 2.2 fold enrichment (6-mer frequency, TF over GST control); with ELF5, 2.99 fold enrichment (6-mer frequency, TF over GST control); in the assay with ETV3, 2.6 fold enrichment (6-mer frequency, TF over GST control); with ETV6, 2.64 fold enrichment (6-mer frequency, TF over GST control).
